The record followed here is PubChem BioAssay AID602410 (Johns Hopkins Ion Channel Center, 2012).

About 2,800 (0.82%) of roughly 340,000 compounds were called active.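 How the source made its calls: active means B-score under library mean minus 4 SD, starting fluorescence ratio at most library mean plus 5 SD; inactive means the rest.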 The list comes from a sample in which actives are over-represented; it also holds similar structures and randomly drawn compounds.

For the test, the target named is Potassium channel subfamily K member 3 (Homo sapiens) (UniProt O14649). The test is described as follows: blockers of TASK1 two-pore potassium channel – CHO cells, FluxOR thallium flux, B-score, primary screen (AID 602410).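 On B-score: more negative B-score means stronger inhibition of thallium flux through KCNK3.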 The conditions noted are these: CHO-KCNK3 thallium flux, FluxOR fluorescence, at 10 µM; stronger effect = lower value.
Potassium channel subfamily K member 3 (Homo sapiens), sequence (O14649 whole entry, looked up): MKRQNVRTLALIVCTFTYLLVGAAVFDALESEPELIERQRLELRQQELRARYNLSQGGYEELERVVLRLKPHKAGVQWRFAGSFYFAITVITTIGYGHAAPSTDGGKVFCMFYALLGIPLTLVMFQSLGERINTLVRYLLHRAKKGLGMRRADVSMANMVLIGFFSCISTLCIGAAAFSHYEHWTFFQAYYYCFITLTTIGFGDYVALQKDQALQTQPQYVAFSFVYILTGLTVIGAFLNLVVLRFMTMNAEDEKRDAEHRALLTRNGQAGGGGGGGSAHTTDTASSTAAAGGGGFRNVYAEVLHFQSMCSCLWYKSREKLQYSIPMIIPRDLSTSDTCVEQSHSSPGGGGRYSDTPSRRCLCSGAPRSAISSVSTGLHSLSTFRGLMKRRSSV
As for `Cc1ccccc1-c1nc(CS(=O)(=O)CC(=O)NC(C)c2ccccc2)c(C)o1` (stereo unspecified), the B-score result was “inactive”.

Take `CC[C@]1(C(=O)OC)[C@H]2C(=O)N(Cc3ccccc3)C(=O)[C@H]2[C@H]2CN=C(SCc3ccc(C#N)cc3)N21`: the B-score entry is “inactive”.

For the molecule `C/C(CC(C)C)=N\Oc1nc(C)cc(C)n1`, the B-score result is “inactive”.

For the molecule `O=[N+]([O-])c1cc([N+](=O)[O-])c(Oc2cc(F)cc(F)c2F)cc1NN1CCCCC1`, the B-score entry is “inactive”.

For `CCc1ccccc1NC(=O)NCCN1CCCCC1`, the B-score entry is “inactive”.

As to `CCC(C)(C)NC(=O)C(c1ccc(O)cc1)N(Cc1ccco1)C(=O)CCC(=O)Nc1ccccn1` (stereo unspecified), the B-score result is “inactive”.

`CCn1cc(C(=O)N2CCN(Cc3ccc4c(c3)OCO4)CC2)c2cc(OC)c(OC)cc2c1=O`: the B-score result was “inactive”.

As to `Cc1nc(N2CCC(C)CC2)c2c(C)c(C(=O)Nc3cc(F)ccc3C)sc2n1`, the B-score entry is “inactive”.

In the case of `Cc1cc(C)cc(NC(=O)C2CCCN(S(=O)(=O)c3ccc4[nH]c(=O)ccc4c3)C2)c1` (stereo unspecified), the B-score result was “inactive”.

Turning to `O=[N+]([O-])c1cccc(C=NN=Cc2ccccc2O)c1`, the B-score entry was “inactive”.

With `CN(c1ccccc1)S(=O)(=O)c1cccc(NC(=O)Cc2ccc(Cl)cc2)c1`, the B-score is -10.7 (active).

On to `CSc1cccc(NC(=S)N(C(C)C)C(C)c2ccccn2)c1` (stereo unspecified), for which the B-score is -10.1 (active).

For the molecule `COc1cccc(C(O)c2nc3ccccc3n2C)c1` (stereo unspecified), the B-score entry is “inactive”.

`CCN1CCN(C(=O)Cn2nc(C)n3c(cc4c(OC)cccc43)c2=O)CC1`: the B-score result is “inactive”.

For `CN1CCN(CCCNC(=O)c2ccc(/C=C3\Oc4ccccc4N(Cc4ccc(Cl)cc4)C3=O)cc2)CC1`, the B-score entry was “inactive”.

`CCN1CCN(c2c(Cl)cccc2NC(=O)c2ccc(Br)o2)CC1`: the B-score entry was “inactive”.

In the case of `COCc1cc(C(C)=O)ccc1OC`, the B-score entry is “inactive”.

For `COc1ccc(Cl)cc1C=CC=Nc1ccc(S(N)(=O)=O)cc1`, the B-score entry is “inactive”.

Take `COc1ccccc1N1CCC(N2CCN(CC(C)(C)C)C(CCO)C2)CC1` (stereo unspecified): the B-score entry was “inactive”.

On to `O=C(COC(=O)c1cccs1)NCc1cccs1`, for which the B-score result was “inactive”.

As to `CCCCCCCCCCCCN1C(=O)CSC1c1cccnc1` (stereo unspecified), the B-score was -18.4 (active).

As for `CCc1nc(SCC(=O)NNC(=O)c2ccc(C)cc2)c2ccccc2n1`, the B-score is -8.73 (active).

Regarding `CCC1CCCCN1C(=S)Nc1ccc(C(C)=O)cc1` (stereo unspecified), the B-score result was “inactive”.

For the molecule `Cc1cccc(C)c1N1CCN(S(=O)(=O)N2CCCCC2)CC1`, the B-score is -11.9 (active).

As for `NC(=S)Nc1c(Cl)cccc1Cl`, the B-score result is “inactive”.

On to `CN(c1ccccc1)S(=O)(=O)c1cccc(NC(=O)Cc2c(F)cccc2Cl)c1`, for which the B-score entry is “inactive”.

For `COc1ccc2sc(-c3ccc(N(C)C)cc3)c(C#CCO)c2c1`, the B-score result was “inactive”.

In the case of `CCOC(=O)C1=C(CN2CCc3ccccc32)NC(=O)NC1c1cc(C)ccc1C` (stereo unspecified), the B-score result is “inactive”.

Consider `Cc1cccc(C(=O)OC(C)CN2CCN(C)CC2)c1` (stereo unspecified), for which the B-score result was “inactive”.

As to `CC1(C)CC(N2CCN(C(c3ccccc3)c3ccccc3)CC2)=CC(=[N+]2CCCCC2)C1`, the B-score is -8.86 (active).

Consider `CC(C)n1c(O)c(N=Nc2ccccn2)c2ccccc21`, for which the B-score entry was “inactive”.

For `c1ccc(CN=C2Nc3ccccc3CS2)nc1`, the B-score result is “inactive”.

`COc1ccc(-c2cc(C(=O)N3CCN(Cc4ccc5c(c4)OCO5)CC3)on2)cc1OC`: the B-score entry was “inactive”.

On to `C#CCOCCOCCOCCNc1nc(N2CCN(C(=O)C(Cc3ccc(O)cc3)n3cc(C(N)CC(C)C)nn3)CC2)nc(N2CCN(C(=O)C(Cc3ccc(O)cc3)n3cc(C(N)C(C)CC)nn3)CC2)n1` (stereo unspecified), for which the B-score result was “inactive”.

Consider `c1ccc2c(NC3C4CC5CC(C4)CC3C5)nc(N3CCOCC3)nc2c1` (stereo unspecified), for which the B-score is -9.5 (active).

Regarding `O=C(Nc1ccc(Cl)cn1)c1ccc2c(c1)OCCO2`, the B-score result is “inactive”.

For `Cc1ccc(F)c(NC(=O)CCOc2ccccc2C)c1`, the B-score entry is “inactive”.

As for `Cc1cc(C)c(C#N)c(SCc2ccccc2C(=O)O)n1`, the B-score result was “inactive”.

Regarding `O=C(Cc1ccc(S(=O)(=O)N2CCOCC2)s1)NCCC(c1ccccc1)c1ccccc1`, the B-score entry was “inactive”.

Turning to `[O-][n+]1ccc(OCc2ccccc2)cc1`, the B-score is -9.05 (active).

Consider `NNC(=O)c1cccc(COCC(F)(F)C(F)F)c1`, for which the B-score result is “inactive”.

As to `Cc1ccc(NC(=O)COC(=O)CNC(=O)c2ccc(Cl)cc2Cl)cc1S(=O)(=O)N1CCOCC1`, the B-score was -10.7 (active).

On to `COc1ccc(S(=O)(=O)N(C)CC(=O)NCCCN2CCOCC2)cc1Cl`, for which the B-score result is “inactive”.

Consider `N#Cc1c(NC(=O)CCCN2C(=O)c3ccccc3C2=O)oc(-c2ccccc2)c1-c1ccccc1`, for which the B-score entry is “inactive”.

For the molecule `O=C(NCCCN1CCOCC1)c1ccc2c(c1)N(Cc1cccc(F)c1)C(=O)c1ccccc1S2`, the B-score result was “inactive”.

For the molecule `N[C@@H](Cc1ccccc1)C(=O)N1CCC(C(=O)NCC(=O)Nc2ccc(F)cc2)CC1`, the B-score entry is “inactive”.

For `CCn1c(CSc2nncn2-c2ccc(OC)cc2)nc2cc(S(=O)(=O)N(C)C)ccc21`, the B-score entry was “inactive”.

Take `Cc1ccc(CS(=O)(=O)CCC(=O)NC2CC2)cc1`: the B-score result is “inactive”.

On to `Cc1cc([N+](=O)[O-])ccc1NC1CCCC1`, for which the B-score result is “inactive”.

For the molecule `COc1ccccc1Oc1ccc(N2CC(C(=O)OCC(=O)c3ccc(F)cc3)CC2=O)cc1` (stereo unspecified), the B-score result is “inactive”.

Consider `CC(C)N1C(=O)N(c2ccccc2)C(C)(O)CC1(C)C` (stereo unspecified), for which the B-score entry was “inactive”.

Take `O=C(COC(=O)CNS(=O)(=O)c1ccccc1)NC12CC3CC(CC(C3)C1)C2`: the B-score entry is “inactive”.

Turning to `CC(=O)c1c(C)c[nH]c1C`, the B-score result is “inactive”.

For the molecule `CC(Nc1nc(N2CCOCC2)nc2ccccc12)c1ccccc1` (stereo unspecified), the B-score result was “inactive”.

As for `CCN(c1ccccc1)S(=O)(=O)c1ccc(OCC(=O)N2CCCC2)cc1`, the B-score entry is “inactive”.

Regarding `N/C(Cc1ccc([N+](=O)[O-])cc1)=N\OC(=O)COc1ccc2ccccc2c1`, the B-score was -8.91 (active).

On to `COc1ccc(-c2c(NC(=O)c3ccco3)oc3ccc(Cl)cc3c2=O)cc1`, for which the B-score result is “inactive”.

On to `OC(CN=c1sc2ccccc2n1CC(O)COc1ccccc1)COc1ccccc1` (stereo unspecified), for which the B-score was -12.6 (active).

Consider `CC(C)Oc1ccc(C2NC(=O)NC2=O)cc1` (stereo unspecified), for which the B-score result is “inactive”.

As for `CC12CN3CC(C)(CN(C1)C3c1ccc(Cl)cc1Cl)C2=O` (stereo unspecified), the B-score result is “inactive”.

For the molecule `O=C(c1ccc(F)cc1)C1CCN(Cc2cn[nH]c2-c2ccccc2)CC1`, the B-score result was “inactive”.

With `C=C(C)c1cccc(C(C)(C)NC(=O)N2CCN(c3ncccn3)CC2)c1`, the B-score entry was “inactive”.

For `CCOc1ccc(Br)cc1S(=O)(=O)Nc1ccc(C(=O)OC(C)C(=O)N(C)c2ccccc2)cc1` (stereo unspecified), the B-score result was “inactive”.

On to `CC(=O)N(C1=C(Cl)C(=O)c2ccccc2C1=O)c1ccc(C(=O)O)cc1`, for which the B-score is -11 (active).

Take `O=C(Cn1cc(C(=O)c2cccs2)c2ccccc21)NCc1cccs1`: the B-score was -13.4 (active).

As to `O=C(OCC(O)C(O)COC(=O)c1ccccc1)c1ccccc1` (stereo unspecified), the B-score result was “inactive”.

Turning to `S=c1[nH]nc(-c2ccco2)n1/N=C/c1ccc(Br)s1`, the B-score entry was “inactive”.

In the case of `COc1cc(CNCc2ccc(OC)c3ccccc23)cc(OC)c1OC`, the B-score result was “inactive”.

`CCOC(=O)N1CCC(N(CCOC)C(=O)Nc2ccc(C)c(C)c2)CC1`: the B-score result was “inactive”.

Take `CCCCC(=O)Nc1ccccc1N1CCN(c2ccc(F)cc2)CC1`: the B-score was -9.06 (active).

Consider `CCOCc1c(C(=O)N2CCN(Cc3ccc(Br)s3)CC2)oc2ccccc12`, for which the B-score result was “inactive”.

Take `Cc1ccc2nc(COc3ccc(N(C)S(=O)(=O)c4ccccc4)cc3)cc(=O)n2c1`: the B-score entry is “inactive”.

For the molecule `CCOc1ccc(C2c3[nH]c4ccccc4c3CCN2Cc2cn(CC)nc2C)cc1` (stereo unspecified), the B-score result is “inactive”.

As to `O=C(CSc1nc2ccccc2c(=O)n1Cc1ccc(F)cc1)NCC1CCCO1` (stereo unspecified), the B-score result is “inactive”.

In the case of `Clc1ccc(-c2cc(C3CCNCC3)[nH]n2)c(Cl)c1`, the B-score entry was “inactive”.

Turning to `COC(=O)c1sc(SC)c(S(=O)(=O)C(C)C)c1N/N=C(\C#N)S(=O)(=O)c1ccccn1`, the B-score result is “inactive”.

For `O=c1oc2c(CN3CCCCC3)c(O)ccc2c2c1CCCCC2`, the B-score result was “inactive”.

Take `Cc1ccc2nc(NC(=O)C3CSC4(C)CCC(=O)N34)sc2c1` (stereo unspecified): the B-score result is “inactive”.

Regarding `COc1ccc(CN(C)C(=O)c2cc(-c3ccc(C)cc3C)nc3ccccc23)c(OC)c1OC`, the B-score was -12.7 (active).

As for `Cc1cc(NC(=O)C(C)SCC(=O)Nc2ccccc2N2CCCCC2)no1` (stereo unspecified), the B-score result is “inactive”.

Consider `Cc1ccccc1CC1(CO)CCCN(C(=O)c2cc(-c3ccccc3)no2)C1` (stereo unspecified), for which the B-score result was “inactive”.

As to `O=[N+]([O-])c1ccc2c(c1)Nc1nc3ccccc3nc1N2`, the B-score entry was “inactive”.

`CC(=O)N1CCCc2cc(S(=O)(=O)CCC(=O)N3CCN(c4ccccc4)CC3)ccc21`: the B-score entry is “inactive”.

As to `C#CC(C)(C)NC(=O)c1cnc(-c2ccccc2)nc1-c1ccccc1`, the B-score result was “inactive”.

On to `COc1ccc(C(C)=O)cc1COc1ccc(Cl)c(C)c1`, for which the B-score was -10.4 (active).

As to `Cc1cccc(NC(=O)c2sc3nc4c(c(-c5ccco5)c3c2N)CCC4)c1`, the B-score was -11.4 (active).

Consider `O=C(Nc1ccc2c(c1)OCCO2)c1ccc(Cl)c(S(=O)(=O)N2CCCCC2)c1`, for which the B-score result was “inactive”.

In the case of `N#Cc1c(NC(=O)CSc2nc3ccccc3c(=O)n2Cc2ccco2)sc2c1CCCC2`, the B-score result was “inactive”.

Turning to `COC(c1ccccc1)c1nnc(CCC(=O)N2CCN(CCOc3ccccc3)CC2)o1` (stereo unspecified), the B-score result is “inactive”.

Turning to `COc1ccccc1CNC(=O)COc1ccc(C)nc1[N+](=O)[O-]`, the B-score result was “inactive”.

Regarding `COCC(=O)Nc1cc(C(=O)OC)cc(C(=O)OC)c1`, the B-score entry is “inactive”.

Regarding `CC[n+]1cc(C)ccc1/C=C/c1ccc(N(C)C)cc1`, the B-score is -8.95 (active).

Consider `CC(C)OCC(O)CN1CCN(C(c2ccccc2)c2ccccc2)CC1` (stereo unspecified), for which the B-score entry is “inactive”.

As for `CC(C)(C)N1CC(c2nc3ccccc3n2Cc2ccc(F)cc2)CC1=O` (stereo unspecified), the B-score result was “inactive”.

For `Cc1ccc(NC(=O)Nc2cc(-c3ccccc3)nn2C)cc1Cl`, the B-score result was “inactive”.

Take `CCCc1cc(C(=O)N2CCCC(CO)(CCCc3ccccc3)C2)n(C)n1` (stereo unspecified): the B-score was -9.3 (active).

As to `COc1ccc(C)cc1NC(=O)CNCc1cccs1`, the B-score result is “inactive”.

Regarding `O=C(c1cc(-c2ccc(O)cc2)on1)N1CCOCC1`, the B-score result was “inactive”.

As for `CS(=O)(=O)N1CCCC(C(=O)N2CCOCC2)C1` (stereo unspecified), the B-score result was “inactive”.

As for `COc1ccccc1N1CCN(C(=O)c2cn(-c3ccccc3)nc2-c2cccnc2)CC1`, the B-score entry is “inactive”.

For the molecule `CCc1cc(C(c2ccccc2OC)N2CCOCC2)c(NC(=O)c2ccccc2)s1` (stereo unspecified), the B-score was -8.97 (active).

`CC(=O)Nc1ccc(S(=O)(=O)N(CCc2ccccc2)CC(=O)N/N=C/c2ccc(C(=O)O)cc2)cc1`: the B-score result was “inactive”.

On to `C=CCNC(=O)c1ccccc1NC(=O)c1ccc(Cl)c(S(=O)(=O)Nc2cccc(C)c2C)c1`, for which the B-score entry is “inactive”.

For `CC(=O)N1CCCc2cc(S(=O)(=O)N3CCCC(C(=O)N4CCN(c5cccc(Cl)c5)CC4)C3)ccc21` (stereo unspecified), the B-score was -9.62 (active).

Consider `CC1(c2ccccc2)NC(=O)N(CC(=O)Nc2cc(Cl)ccc2N2CCOCC2)C1=O` (stereo unspecified), for which the B-score entry was “inactive”.

On to `CC(=O)Nc1cccc(OCC(=O)/C=C2\N(C)c3ccccc3C2(C)C)c1`, for which the B-score was -8.91 (active).
